Screening results as filed in PubChem BioAssay.
Only some compounds are listed: those with a hit (about 1.1% of all), similar ones and a draw of the others.
HTR5A ag: HTR5A agonism, opioid heterodimer counter-screen | 340,000 tested, 0.61% active | HTR5A agonist assay, luminescence, cell-based | P47898 | activation, % at 9.3 µM; in the data active = activation mostly above about 9.5%, no sharp cut-off; inactive = mostly below about 7.6%;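 note: 0% = cells with vehicle only and 100% = reference agonist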
Target sequence (P47898 whole entry, looked up): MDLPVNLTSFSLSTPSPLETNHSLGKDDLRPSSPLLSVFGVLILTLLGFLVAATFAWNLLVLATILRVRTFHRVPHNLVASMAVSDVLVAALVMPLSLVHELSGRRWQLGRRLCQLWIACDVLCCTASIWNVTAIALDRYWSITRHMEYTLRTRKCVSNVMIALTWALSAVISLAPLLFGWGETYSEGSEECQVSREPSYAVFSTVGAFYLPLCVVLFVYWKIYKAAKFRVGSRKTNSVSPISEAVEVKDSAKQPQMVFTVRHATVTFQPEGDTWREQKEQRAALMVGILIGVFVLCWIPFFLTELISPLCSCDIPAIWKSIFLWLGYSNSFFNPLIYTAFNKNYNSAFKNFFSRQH
MOR-DOR ag-1: OPRM1-OPRD1 heterodimerization agonism. activation, % at 9.3 µM. P35372+P41143. 340,000 tested, 0.3% active. cells, luminescence. AID 504326;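 note: 0% = vehicle-treated cells and 100% = reference agonist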
HTR5A inv ag: counter-screen for OPRM1-OPRD1 inverse agonists: human HTR5A inverse agonism; P47898; HTR5A cell line, luminescence; inhibition, % at 9.3 µM; 340,000 tested, 0.083% active; AID 504634; in the data active = inhibition mostly above about 23%, no sharp cut-off; inactive = mostly below about 18%;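 note: 0% = cells with DMSO and 100% = no-cell wells with DMSO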
OPRM1-OPRD1 inv: inverse agonist of human OPRM1-OPRD1 heterodimerization. P35372+P41143. 340,000 tested, 0.21% active. inhibition, % at 9.3 µM. cell-based MOR-DOR heterodimer luminescence, inverse agonism. AID 504357; in the data active = inhibition above about 22%, passing the limit was not always enough;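 note: 0% = cells with DMSO and 100% = wells without cells with DMSO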
MOR-DOR ag-2: promotes OPRM1-OPRD1 heterodimerization in HTR5A counter-screen; shares compounds with HTR5A ag; U2OS counter-screen cells, complementation luminescence, 3 h; activation, % at 9.3 µM; 800 tested, 13% active
HTR5A ag conf: confirmation of human HTR5A agonists; shares compounds with HTR5A ag; AID 504915; HTR5A agonist cell assay, luminescence; 800 tested, 17% active; activation, % at 9.3 µM; in the data active = activation above about 17%;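 note: 0% = cells with vehicle only and 100% = full reference agonist response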
The depositor's hits bear a star. Cut-off read from the data, not from the text of the source, unless noted: active = activation above about 18%; inactive = the rest.

What do the screens show for `COc1ccc(C(=O)N/N=C/c2cc(Br)ccc2O)cc1OC`?
HTR5A ag: 17.4*; MOR-DOR ag-1: 0.1; HTR5A inv ag: -54.6; OPRM1-OPRD1 inv: -0.5; MOR-DOR ag-2: -0.6; HTR5A ag conf: -2.6

How did COc1ccc2cc3cc(C(=O)Nc4ccc5c(c4)OCCO5)oc3nc2c1 do in these assays?
HTR5A ag: 24.8*; MOR-DOR ag-1: 1.9; HTR5A inv ag: -20.8; OPRM1-OPRD1 inv: -9.3; MOR-DOR ag-2: 4.5; HTR5A ag conf: 4.2

What do the screens show for `Cc1ccc(C)c(N(C(=O)c2csnn2)C(C(=O)NC2CCCCC2)c2ccccn2)c1` (stereo not given)?
HTR5A ag: 8.3; MOR-DOR ag-1: -1.4; HTR5A inv ag: 11.4; OPRM1-OPRD1 inv: 8.8

Results for Cc1ccc2[nH]c(C)c(/C=N/Nc3nc4ccccc4s3)c2c1 ?
HTR5A ag: 20.1*; MOR-DOR ag-1: 7.3; HTR5A inv ag: -55.1; OPRM1-OPRD1 inv: -31.9; MOR-DOR ag-2: 1.5; HTR5A ag conf: 3.1

What do the screens show for `CCN(CC)c1ccc(N=C2C(=O)Nc3ccccc32)cc1`?
HTR5A ag: -2.7; MOR-DOR ag-1: -5.3; HTR5A inv ag: 9.8; OPRM1-OPRD1 inv: 23.9

Results for Cc1ccc(C)n1-c1ccc(C(=O)N/N=C/c2ccncc2)cc1 ?
HTR5A ag: -1.1; MOR-DOR ag-1: -1.2; HTR5A inv ag: 2.8; OPRM1-OPRD1 inv: 5.8

What do the screens show for `C#CCN1C(C)=CC(=O)[C@@H](O)[C@H]1c1ccccc1Br`?
HTR5A ag: 0.1; MOR-DOR ag-1: -3.4; HTR5A inv ag: -0.4; OPRM1-OPRD1 inv: 15.7

What do the screens show for `COc1cccc(CNC(=O)CCc2nnc3ccc(NCCCN4CCCC4=O)nn23)c1`?
HTR5A ag: 17.4*; MOR-DOR ag-1: 1.5; HTR5A inv ag: -15.5; OPRM1-OPRD1 inv: -8.2; MOR-DOR ag-2: 0.3; HTR5A ag conf: -0.4

What do the screens show for `CCN(CC)CCCNc1ccc(-c2nnc(-c3ccc(OCC(C)C)cc3)o2)cn1`?
HTR5A ag: 18.2*; MOR-DOR ag-1: 0.1; HTR5A inv ag: -48.7; OPRM1-OPRD1 inv: -0.8; MOR-DOR ag-2: 10.2; HTR5A ag conf: 1.4

Results for CCOC(=O)c1c(NC(=O)CSc2n[nH]c(CNc3ccccc3)n2)sc(C)c1C ?
HTR5A ag: 23.4*; MOR-DOR ag-1: 8.8; HTR5A inv ag: -11.9; OPRM1-OPRD1 inv: -49.5; MOR-DOR ag-2: 6.2; HTR5A ag conf: 3.5

What do the screens show for `COc1ccc(N2C(=O)CCC(C(=O)O)C2c2ccc(F)cc2)cc1` (stereo not given)?
HTR5A ag: 16.5*; MOR-DOR ag-1: -1.7; HTR5A inv ag: -23.0; OPRM1-OPRD1 inv: 8.9; MOR-DOR ag-2: 1.0; HTR5A ag conf: 3.6

How did O=c1[nH]nc(SC2CCCCC2)c(=O)[nH]1 do in these assays?
HTR5A ag: 0.9; MOR-DOR ag-1: -1.6; HTR5A inv ag: -3.5; OPRM1-OPRD1 inv: 6.9

Results for O=C(Nc1ccc(NC(=O)c2ccc(Cl)c(S(=O)(=O)N3CCOCC3)c2)cc1)c1ccccc1 ?
HTR5A ag: 0.5; MOR-DOR ag-1: 0.0; HTR5A inv ag: 8.4; OPRM1-OPRD1 inv: -0.2

How did COc1ccc(Cl)cc1NC(=O)NCc1ccccn1 do in these assays?
HTR5A ag: 17.2*; MOR-DOR ag-1: -2.5; HTR5A inv ag: -41.4; OPRM1-OPRD1 inv: 12.6; MOR-DOR ag-2: 11.0; HTR5A ag conf: 0.0

Results for CCCCCCCCCCOC(=O)Cn1c(COc2ccc(OC)cc2)[n+](C)c2ccccc21 ?
HTR5A ag: 12.4*; MOR-DOR ag-1: 12.1; HTR5A inv ag: -45.5; OPRM1-OPRD1 inv: -61.8; MOR-DOR ag-2: -2.5; HTR5A ag conf: -1.0

Results for CCc1ccc(-c2cc(C(=O)Nc3ccc(S(=O)(=O)NC(C)=O)cc3)c3ccccc3n2)cc1 ?
HTR5A ag: 21.2*; MOR-DOR ag-1: -2.5; HTR5A inv ag: -51.5; OPRM1-OPRD1 inv: 12.2; MOR-DOR ag-2: 9.6; HTR5A ag conf: -2.5

Results for CCCNS(=O)(=O)c1ccc(OCC(=O)Nc2ccc3c(c2)OCCO3)cc1 ?
HTR5A ag: -2.6; MOR-DOR ag-1: -1.1; HTR5A inv ag: 6.8; OPRM1-OPRD1 inv: 6.0

Results for Cn1c(SCc2cccc(C#N)c2)nc2ccccc2c1=O ?
HTR5A ag: 1.7; MOR-DOR ag-1: -0.4; HTR5A inv ag: -6.4; OPRM1-OPRD1 inv: 2.0

What do the screens show for `COc1ccc(CC(=O)Nc2ccc(-c3noc(-c4ccccc4OC)n3)cc2)cc1`?
HTR5A ag: 22.9*; MOR-DOR ag-1: 3.5; HTR5A inv ag: -58.2; OPRM1-OPRD1 inv: -18.4; MOR-DOR ag-2: 221.0*; HTR5A ag conf: -5.9
